# Where “and” joins values, the source holds several entries; their conditions need not be identical. Identical values can stand only once. Records with an inconclusive call do not appear. Calls of active or inactive are those of the source. Unless noted, the rule behind the calls is not given here.
# Tests used:
# [1] = circadian clock period modulators, cell-based, LOPAC library, luminescence reporter (AID 2774); details: circadian reporter cells, at 7 µM, actives lie on both sides;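 note: values are relative to mean of DMSO wells on each plate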
# [2] = tested on: Hepatitis C virus NS3 helicase; assay: HCV NS3 helicase inhibitors, primary screen, biochemical, fluorescence polarization, LOPAC1280 library (AID 687035; in the data active = inhibition above about 37%); details: Purified HCV NS3 helicase, Cy5-dT15 ssDNA binding fluorescence polarization; stronger effect = higher value; concentration not given here
# [3] = Cy5 fluorescence quenching or enhancement artefacts, artefact control for HCV NS3 helicase inhibitor project, biochemical, LOPAC1280 (AID 687037); details: Cy5-DNA-NS3h complex fluorescence interference counterscreen
# [4] = tested on: Aerobactin synthetase IucA (Klebsiella pneumoniae); assay: IucA aerobactin synthetase inhibitors, biochemical, Tocris library, absorbance (AID 1345561); details: purified IucA enzyme assay, absorbance (OD) read-out; stronger effect = lower value;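 tested at 8 µM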;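 note: 100% = enzyme without compound and 0% = no enzyme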
# [5] = sensitizers of A549 cells to miR-34 induction, primary screen, imaging, A549 dox-inducible miR-34, nuclei and caspase counts (AID 1347080;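 active = compounds whose cell count with miR-34 switched on is under 0.7 times the count with it off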); details: A549 miR-34 inducible, Hoechst nuclei count, 48 h
# [6] = phospholipid biosynthesis inhibitors in animal cells, primary screen, cell-based, LOPAC library, screen 4 (AID 1347384); details: phospholipid biosynthesis inhibition screen, at 10 µM
# [7] = viability rescue of complex I mutant cybrids, primary screen, cell-based, galactose medium, ATP luminescence (AID 1645843;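 active = z-score of at least 1.8 in each of two replicates, scored against plate mean and spread of sample wells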;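 note: positive z means more ATP and so rescue of galactose-driven cybrid death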); details: complex I mutant cybrid cells, 72 h, stronger effect = higher value
# [8] = survival rescue of mitochondrial mutant cells in low glucose, primary screen, MELAS cybrids, Rieske KO mouse fibroblasts, CellTiter-Glo (AID 1508586;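 active = mean z-score across replicates of 1.96 or higher in either the MELAS or the Rieske mutant cell line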;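 note: z relative to plate mean and SD of compound and empty wells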)
# [9] = growth inhibition of DIPG glioma cells, dose response, cell-based, SU-DIPG-IV, MIPE4.0, CellTiter-Glo, qHTS (AID 1347063; cut-off not given, nearly all actives have AC50 up to about 30 µM;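 note: compound exposure lasted 48 hours before the viability readout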); details: SU-DIPG-IV viability, CellTiter-Glo ATP luminescence
# [10] = growth inhibition of DIPG glioma cells, dose response, cell-based, SU-DIPG-XIII, MIPE5.0, CellTiter-Glo, qHTS (AID 1347064; cut-off not given, nearly all actives have AC50 up to about 23 µM;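 note: cells exposed to compound for 48 hours before the viability read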); details: SU-DIPG-XIII viability, CellTiter-Glo ATP luminescence
# [11] = viability loss in pontine glioma line – cell-based, SU-DIPG-XXV, MIPE5.0, CellTiter-Glo, qHTS, dose response (AID 1347065; cut-off not given, nearly all actives have AC50 up to about 26 µM;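 note: cells exposed to compound for 48 hours before ATP readout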); details: CellTiter-Glo ATP luminescence
# [12] = SU-DIPG-VI glioma cell viability, MIPE4.0 library, CellTiter-Glo luminescence, qHTS (AID 1347066; cut-off not given, nearly all actives have AC50 up to about 30 µM;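 note: cells exposed to compound for 48 hours before readout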); details: CellTiter-Glo ATP luminescence
# [13] = JHH-DIPG-1 glioma cell viability, MIPE5.0 library, CellTiter-Glo luminescence, qHTS (AID 1347067; cut-off not given, nearly all actives have AC50 up to about 26 µM;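 note: cells exposed to compound for 48 hours before readout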); details: JHH-DIPG-1 glioma viability, CellTiter-Glo ATP luminescence
# [14] = tested on: Aerobactin synthetase IucA (Klebsiella pneumoniae, hypervirulent); assay: IucA enzyme inhibition, biochemical, LOPAC library, absorbance readout (AID 1346212); details: IucA enzyme assay, absorbance (OD) readout; stronger effect = lower value;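 tested at 8 µM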;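 note: 100% = no compound wells and 0% = no enzyme wells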
# [15] = hESC survival regulators, cell-based (AID 493140); details: human embryonic stem cell survival screen; stronger effect = higher value;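 note: cells exposed to compounds for four days before counting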
# [16] = liver-stage malaria parasite growth inhibition, primary screen, cell-based, HepG2, luciferase luminescence, HepG2 viability (AID 624349; in the data active = parasite load remaining mostly below about 12%, no sharp cut-off; inactive = mostly above about 10%;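 note: 100% = mean of DMSO negative control wells on the same plate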); details: P. berghei liver stage in HepG2, luciferase luminescence, concentration not given here; parasite load remaining: stronger effect = lower value; viability: measured here: HepG2 viability without parasites
# [17] = measured here: relative caspase fold change +Dox/-Dox
# [18] = measured here: total cells with miR-34 induction, stronger effect = lower value
# [19] = measured here: total cells without miR-34 induction
# [20] = MELAS cybrid survival, CellTiter-Glo 48 h, stronger effect = higher value
# [21] = Rieske KO mouse fibroblast survival, CellTiter-Glo 72 h
# [22] = stronger effect = lower value, cell number ratio, induced over uninduced
smiles,measurement,setting,value
CC(N)Cc1c[nH]c2ccc(OCc3cccs3)cc12 (configuration not stated),period change,[1],-0.015 h (inactive)
same,inhibition,[2],-2% (inactive)
same,fluorescence ratio (interference),[3],0.9 (inactive)
same,remaining activity,[4],105% (inactive)
same,fold change,[5]; stronger effect = lower value,1.09 (inactive) and 1.04 (inactive) and 0.983 (inactive)
same,fold change,[5]; [17],0.892 and 0.841 and 0.895
same,cell count,[5]; [18],9650 and 5700 and 7970
same,cell count,[5]; [19],8810 and 5500 and 8110
same,outcome,[6],inactive
same,z-score,[7],-0.655 (inactive) and -0.22 (inactive)
CN1c2ccccc2C(NCCCCCCC(=O)O)c2ccc(Cl)cc2S1(=O)=O (configuration not stated),remaining activity,[4],117% (inactive)
same,fold change,[5]; stronger effect = lower value,0.955 (inactive) and 0.9 (inactive)
same,fold change,[5]; [17],0.36 and 0.634
same,cell count,[5]; [18],7100 and 7840
same,cell count,[5]; [19],7430 and 8710
same,z-score,[8]; [20],-0.117 (inactive)
same,z-score,[8]; [21],0.00377
same,z-score,[7],0.255 (inactive)
c1ccc(C2CNCc3ccccc32)cc1 (configuration not stated),remaining activity,[4],117% (inactive)
same,fold change,[5]; [22],0.949 (inactive)
same,fold change,[5]; [17],0.998
same,cell count,[5]; [18],8070
same,cell count,[5]; [19],8500
same,z-score,[7],-0.455 (inactive)
COc1ccc(C(=O)c2c(C)n(CCN3CCOCC3)c3cc(I)ccc23)cc1,remaining activity,[4],93.9% (inactive)
same,AC50,[9],20.9 µM (active)
same,AC50,[10],23.5 µM (active)
same,AC50,[11],16.6 µM (active)
same,AC50,[12],23.5 µM (active)
same,AC50,[13],23.5 µM (active)
same,fold change,[5]; stronger effect = lower value,1.09 (inactive)
same,fold change,[5]; [17],0.642
same,cell count,[5]; [18],2860
same,cell count,[5]; [19],2630
same,z-score,[7],-0.38 (inactive)
C[N+]1(C)CCc2cc3c(cc2[C@H]1[C@@H]1OC(=O)c2c1ccc1c2OCO1)OCO3,period change,[1],-0.02 h (inactive)
same,inhibition,[2],-3% (inactive)
same,fluorescence ratio (interference),[3],1 (inactive)
same,remaining activity,[4],123% (inactive) and 114% (inactive)
same,remaining activity,[14],119% (inactive)
O=C(CCCN1CCC2(CC1)C(=O)N(Cc1cccc(F)c1)CN2c1ccccc1)c1ccc(F)cc1,remaining activity,[4],109% (inactive)
same,fold change,[5]; [22],1.27 (inactive)
same,fold change,[5]; [17],1
same,cell count,[5]; [18],1590
same,cell count,[5]; [19],1250
same,z-score,[7],-1.2 (inactive)
NC(C(=O)O)c1cc(=O)[nH]o1 (configuration not stated),period change,[1],0.025 h (inactive)
same,inhibition,[2],-1% (inactive)
same,fluorescence ratio (interference),[3],0.9 (inactive)
same,remaining activity,[4],105% (inactive)
same,fold change,[5]; stronger effect = lower value,1.08 (inactive) and 0.946 (inactive)
same,fold change,[5]; [17],1.44 and 1.4
same,cell count,[5]; [18],10500 and 9700
same,cell count,[5]; [19],9770 and 10300
same,outcome,[6],inactive
same,z-score,[7],0.635 (inactive) and 0.185 (inactive)
C[C@@]12N[C@@H](Cc3ccccc31)c1ccccc12,survival,[15],4.17 (inactive)
same,parasite load remaining,[16],76.1% (inactive)
same,viability,[16],94%
same,remaining activity,[4],98.4% (inactive)
same,fold change,[5]; stronger effect = lower value,0.9 (inactive) and 1.01 (inactive) and 0.896 (inactive)
same,fold change,[5]; [17],1.15 and 0.684 and 0.656
same,cell count,[5]; [18],9800 and 8290 and 9030
same,cell count,[5]; [19],10900 and 8240 and 10100
same,z-score,[8]; [20],-0.404 (inactive) and 0.719 (inactive)
same,z-score,[8]; [21],-0.00785 and -0.0901
same,z-score,[7],0.79 (inactive)

# Reference: PubChem BioAssay
